From PubChem BioAssay
This is a sample that favours compounds with a hit; in the whole collection about 0.9% have one here.
PPARg SRC3 recr: PPARgamma-driven SRC-3 recruitment agonism | P37231 | biochemical PPARgamma/SRC-3 coactivator recruitment assay | activation, % at 8 µM | actives 0.26% (n = 200,000) | AID 731; in the data active = activation above about 23%;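 note: 0% = DMSO and 100% = reference agonist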
Target sequence (P37231 whole entry, looked up): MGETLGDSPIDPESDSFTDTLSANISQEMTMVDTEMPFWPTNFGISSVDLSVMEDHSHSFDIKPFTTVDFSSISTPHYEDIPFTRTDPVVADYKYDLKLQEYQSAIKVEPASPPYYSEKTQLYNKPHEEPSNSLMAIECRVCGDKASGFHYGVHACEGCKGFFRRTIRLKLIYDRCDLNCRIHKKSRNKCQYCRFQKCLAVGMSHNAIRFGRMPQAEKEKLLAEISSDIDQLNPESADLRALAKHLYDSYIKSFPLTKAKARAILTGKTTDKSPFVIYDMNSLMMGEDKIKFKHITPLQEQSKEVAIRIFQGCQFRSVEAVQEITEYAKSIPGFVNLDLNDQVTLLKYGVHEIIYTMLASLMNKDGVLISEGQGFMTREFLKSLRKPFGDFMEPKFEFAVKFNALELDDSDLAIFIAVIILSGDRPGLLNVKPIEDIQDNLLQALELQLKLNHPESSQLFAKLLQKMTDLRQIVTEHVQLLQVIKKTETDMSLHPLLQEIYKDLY
PPARg SRC-1 ag: agonists of human PPARgamma SRC-1 coactivator recruitment; P37231; PPARgamma-SRC-1 coactivator recruitment biochemical assay; activation, % at 8 µM; actives 0.41% (n = 200,000); AID 631; in the data active = activation above about 19%;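 note: 0% = DMSO and 100% = reference agonist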
SRC3 TRFRET art: TR-FRET artefact, counter-screen to PPARgamma/SRC-3 agonist assay; PPARgamma/SRC-3 format; stronger effect = higher value; TR-FRET ratio at 8 µM; actives 0.39% (n = 99,000); AID 1048
SRC1 TRFRET art: TR-FRET artefact, counter-screen to PPARgamma/SRC-1 agonist assay; TR-FRET detection artefact counter-screen, emission ratio; stronger effect = higher value; actives 0.34% (n = 99,000); TR-FRET ratio at 8 µM; AID 1051; in the data active = TR-FRET ratio above about 2300
PPARg SRC-2 ag: PPARgamma-driven SRC-2 recruitment agonism; PPARgamma LBD-SRC-2 recruitment, biochemical; activation, % at 8 µM; actives 0.34% (n = 200,000); P37231; in the data active = activation above about 22%;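 note: 0% = vehicle and 100% = reference agonist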
TR-FRET SRC-2 ct: counter-screen for PPARgamma SRC-2 recruitment agonists: TR-FRET artefact | stronger effect = higher value | TR-FRET ratio at 8 µM | actives 0.4% (n = 200,000)
An asterisk follows results filed as active; · = no result shown. Cut-off read from the data, not from the text of the source, unless noted: active = TR-FRET ratio above about 2000; inactive = the rest.

SMILES	PPARg SRC3 recr	PPARg SRC-1 ag	SRC3 TRFRET art	SRC1 TRFRET art	PPARg SRC-2 ag	TR-FRET SRC-2 ct
C/C(=N\N=C1\NC(=O)CC(C(=O)O)S1)c1ccc(F)cc1 (configuration not stated)	2	16	1450	2658*	-6	1531
CC1(C(=O)O)CCC(C(=O)N2CCCCC2)C1(C)C (configuration not stated)	2	9	1776	1906	-1	1723
CCCc1cc(=O)[nH]c(SCC(=O)N(C)Cc2ccccc2)n1	5	3	·	·	9	1409
Cc1cccc(C)c1NC(=S)N(Cc1cccs1)C1CCCC1	7	2	1694	1908	6	1388
CC1CCCC(NC(=O)Nc2cccs2)C1C (configuration not stated)	12	0	·	·	16	1526
N#CC1=C2SCN(c3ccccc3)CN2C(=O)CC1c1cccs1 (configuration not stated)	18	7	·	·	19	2021*
COc1ccc(OC)c(NC(=O)CSc2nnc(N)s2)c1	7	8	·	·	23*	1802
O=c1c2c3c(sc2ncn1/N=C/c1ccc([N+](=O)[O-])o1)CCCC3	-4	8	·	·	-6	1512
CCOC(=O)CS(=O)(=O)c1ccccc1	4	1	·	·	0	1540
CC(C)COC(=O)C(C)Nc1n[nH]c(=S)[nH]c1=O (configuration not stated)	5	8	1932	2031	10	1786
O=C(CSCC(=O)N1CCCCC1)Nc1nc(-c2ccccc2)c(-c2ccccc2)s1	8	4	2244*	2010	8	1498
Cc1ccc(OCC(=O)NNC(=O)CSc2ncnc3sc(C)c(C)c23)cc1	-1	1	1392	1797	-2	1470
N#Cc1ccc(-c2ccccc2)nc1SCC(=O)c1cc2ccccc2oc1=O	10	64*	·	·	5	1700
COc1ccc(/C=N\NC(=O)COc2ccccc2)c(C(=O)O)c1OC	-6	8	1731	1821	1	1559
Cc1cc(/C=C(\C#N)C(=O)NCc2cccs2)c(C)n1-c1ccccc1F	-2	2	·	·	-8	1339
COc1cccc(C2=NCCc3cc4c(cc32)OCO4)c1OC	1	2	1576	1702	5	1481
COc1ccccc1NC(=O)CC1C(=O)Nc2ccccc2N1C(=O)c1ccccc1 (configuration not stated)	-4	4	1407	1644	-1	1545
CC(=O)Nc1ccc(Br)c2ccccc12	12	18	2311*	2333*	20	2043*
CCCCc1ccc(C2C(C#N)=C(N)SC(N)=C2C#N)s1	8	21*	·	·	4	1742
CC(C)[C@H](NC(=O)OC(C)(C)C)c1nnc(SCc2cccc(F)c2)o1	5	55*	·	·	15	1557
Nc1ccc(Oc2ccc3nc(-c4ccccc4)c(-c4ccc([N+](=O)[O-])cc4)nc3c2)cc1	9	13	·	·	16	1578
S=C(c1cn(CCOc2ccccc2)c2ccccc12)N1CCCC1	7	-1	·	·	1	1705
CCCCOc1ccc(CC2CCC(=O)NC2=O)cc1 (configuration not stated)	3	5	1718	2050	8	1509
COc1ccc(-c2sc(NC(C)=O)nc2-c2ccccc2)cc1	5	4	1517	1702	-3	1610
Cc1cccc(NC(=O)CN(c2ccc(F)cc2)S(C)(=O)=O)c1	-5	-1	1539	1905	1	1552
SMILES	PPARg SRC3 recr	PPARg SRC-1 ag	SRC3 TRFRET art	SRC1 TRFRET art	PPARg SRC-2 ag	TR-FRET SRC-2 ct
Cc1nc2ccccc2c(=O)n1NC(=O)c1ccco1	7	-2	·	·	12	2082*
CN1CCN(C(=O)C(N)Cc2ccccc2)CC1 (configuration not stated)	-2	1	1676	1703	-3	1469
CO/N=C/NC(=O)c1c(OC)ccnc1Oc1cccc(C(F)(F)F)c1	-1	-3	·	·	5	1621
N#Cc1c(-c2ccccc2Cl)cc(-c2ccccc2)nc1Br	6	-2	2059*	1792	6	1773
CC(C)(C)c1cc[n+](/C(C(=S)Nc2ccccc2F)=C(/[O-])c2ccc3c(c2)OCCO3)cc1	3	7	1459	1902	6	1596
Cc1ccc(S(=O)(=O)NCC(=O)OCC(=O)c2cccs2)cc1	-2	-1	·	·	-3	1454
COc1ccc(Cn2c(-c3ccc(C)cc3)nc3c(c(=O)c4ccccc4n3C)c2=O)cc1	0	4	1508	2030	29*	2131*
CC(C(=O)NCCN1CCOCC1)(c1ccccc1)c1ccccc1	0	7	1655	1837	0	1771
COc1ccc(OC)c(-c2c3cc(O)c(=O)cc-3oc3cc(O)c(O)cc23)c1	10	17	1906	2166	23*	1565
Cc1cc(C)c2nc(SCC(=O)Nc3ccc(S(=O)(=O)N4CCCC4)cc3)c(C)cc2c1	8	9	·	·	2	1973*
COc1ccc(OCC(=O)Nc2cc(-c3nn(C)c(=O)c4ccccc34)ccc2OC)cc1	-4	38*	·	·	4	1425
COc1cccc(C2=NOC(C(=O)Nc3cccnc3Cl)C2)c1 (configuration not stated)	6	4	1573	1968	4	1913
CN(C)CCN1C(=O)C(O)=C(C(=O)c2cc3ccccc3o2)C1c1ccccn1 (configuration not stated)	15	5	·	·	-6	1299
CN1CCS/C1=C\C=C1/SC(=S)N(CC(=O)O)C1=O	9	24*	1783	2228	6	1733
COc1cccc(OCCNC(=O)Nc2cc(F)c(F)cc2Cl)c1	1	-1	1608	1952	4	1632
CCN(CC)S(=O)(=O)c1cc(NC(=O)c2ccc(Br)s2)ccc1C	7	0	1805	2789*	14	1640
Cc1ccccc1NC(=S)N(CCN1CCCCC1)Cc1ccco1	3	5	1622	2157	4	2001*
O=C(CN1CCOc2ccccc21)N1CCN(c2cccc(Cl)c2)CC1	3	5	·	·	5	1594
N#CC(=C1N=c2ccccc2=N1)c1c(O)[nH]c2ccccc12	0	0	·	·	4	1518
O=C(Nc1nc2ccccc2c(=O)[nH]1)c1ccccc1SCc1ccccc1	2	1	2104*	1612	3	1370
O=C(Cc1c2ccccc2nc2ccccc12)c1ccccc1	4	4	1484	1704	13	1594
COC(=O)c1c(NC(=O)COC(=O)[C@@H](NS(=O)(=O)c2ccc(C)cc2)C(C)C)sc2c1CCC2	3	0	1800	2338*	6	1637
CC(=O)Nc1c(O)nc(SCC(=O)Nc2ccc(C(C)=O)cc2)[nH]c1=O	26*	5	·	·	8	1727
